# Shown are actives, neighbours in structure and some others; about 12% of the full set was active somewhere.
# Pf growth 96h: P. falciparum growth inhibition at 96 hours; Potency, µM (top dose mostly 28.7 µM), for inactives: top-dose activity change, negative = inhibition, actives largely listed as inhibitors; 320,000 compounds, 6.9% hits; P. falciparum luciferase reporter growth, 96 h; also: % is scaled to controls: 0 for no effect and ±100 for the full control effect
#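 Infected RBCs, 2% Hct / 0.05% parasitemia final; luciferase-reporter P. falciparum; cpd 96 h, 37 C, 5% CO2; luciferase detection reagent; luminescence.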
# Pf growth 48h: P. falciparum growth inhibition at 48 hours (one generation) | P. falciparum luciferase growth in erythrocytes, 48 h | Potency, µM (titrated, usually from 28.7 µM), without a hit: top-dose activity change, negative = inhibition, actives largely listed as inhibitors | 310,000 compounds, 5.9% hits | AID 504832; also: % is scaled to controls: 0 for no effect and ±100 for the full control effect
#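 Parasite viability was followed by luminescence of a genomically integrated firefly luciferase. Cultures held 0.1% parasitemia at 2% hematocrit (final), incubated under 5% CO2 at 37 C.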
# AmpC inh no detg: AmpC beta-lactamase inhibition without detergent; P00811; AmpC nitrocefin hydrolysis, absorbance 480 nm, 0.0001% Triton; Potency, µM (doses to about 57.1 µM), inactives show at the top dose activity change, negative = inhibition, most hits filed as inhibitors; 330,000 compounds, 0.52% hits; AID 485341;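 also: plate controls were no compound for no effect and no enzyme for full effect; nearly all actives have a fitted effect of over 20% in size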
# Target sequence (P00811 whole entry, looked up): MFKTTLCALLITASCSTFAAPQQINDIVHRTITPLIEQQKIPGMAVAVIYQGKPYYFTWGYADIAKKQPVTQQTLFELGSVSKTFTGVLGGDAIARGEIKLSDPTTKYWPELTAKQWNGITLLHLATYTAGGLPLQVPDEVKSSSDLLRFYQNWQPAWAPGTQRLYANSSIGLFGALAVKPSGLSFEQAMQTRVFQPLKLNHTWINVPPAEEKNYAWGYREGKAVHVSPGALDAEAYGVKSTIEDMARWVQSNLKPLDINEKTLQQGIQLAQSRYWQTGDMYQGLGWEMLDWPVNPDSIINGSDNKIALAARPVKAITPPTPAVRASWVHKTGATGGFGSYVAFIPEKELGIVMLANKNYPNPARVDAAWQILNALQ
#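 20 mM phosphate pH 7.0 + 0.01% (detergent screen) or 0.0001% Triton X-100; 5.3 nM AmpC reagent; cpd preinc 15 min RT; nitrocefin (800 uM stock) to start; A480 q20 s × 4 min; Activity was normalised to no-enzyme and no-compound control wells.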
# AmpC inh detg: blocks E. coli AmpC beta-lactamase in detergent assay | 370,000 compounds, 0.041% hits | Potency, µM (highest dose often 114 µM), inactives show at the top dose activity change, negative = inhibition, hits mostly inhibitors | P00811 | AmpC hydrolysis of nitrocefin, absorbance 480 nm, 0.01% Triton;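 also: 0% = no-compound wells and -100% = no-enzyme wells; nearly all actives have a fitted effect of over 25% in size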
#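 AmpC (5.3 nM in the dispensed reagent) in 20 mM phosphate pH 7.0 with 0.01% (detergent screen) or 0.0001% Triton X-100 was preincubated with compounds for 15 min at room temperature. Nitrocefin was then added from an 800 uM solution, and hydrolysis was followed at 480 nm.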
# Sm TGR block: blocks Schistosoma mansoni thioredoxin glutathione reductase | Q962Y6 | purified TGR, DTNB reduction, TNB absorbance 405 nm | Potency, µM (titrated, usually from 114 µM), for inactives: at the top dose activity change, negative = inhibition, hits mostly inhibitors | 360,000 compounds, 3% hits | AID 485364; also: % is scaled to controls: 0 for no effect and ±100 for the full control effect; nearly all actives have a fitted effect of over 60% in size
#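 Kinetic colorimetric format: TGR-catalysed, NADPH-driven DTNB reduction monitored via TNB absorbance. Enzyme dispensed at 20 nM; compound exposure 15 min at room temperature before reaction start.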
# SARS PLP yeast: inhibitors of SARS-CoV papain-like protease in yeast; Potency, µM (titrated, usually from 32.9 µM), for inactives: top-dose activity, positive = growth rescue, hits mostly activators; AID 485353; 330,000 compounds, 0.19% hits; S. cerevisiae expressing SARS-CoV PLpro, growth rescue; calls by dose curve; also: 0% is about no effect; nearly all actives have a fitted effect of over 55% in size
# Active calls of the source: *; ? = inconclusive; · = no result given; [ ] = remark or other dose. Unless noted, calls follow the shape of the dose curve; as a rule, active = well fitted curve in the direction sought with a large enough effect; inconclusive = small, poorly fitted or top-dose-only effect, or another doubt; inactive = no such curve, though single readings can be large; an effect the other way counts as inactive or inconclusive. Potency is read from the fitted curve at half-maximal effect.
SMILES,Pf growth 96h,Pf growth 48h,AmpC inh no detg,AmpC inh detg,Sm TGR block,SARS PLP yeast
Cc1cc(N)c2ccccc2[n+]1CCCCCCCCCC[n+]1c(C)cc(N)c2ccccc21,-100%[12.8 µM],0.18µM*,·,·,·,·
CCC(C)NC(=O)c1cc(C)no1 (centres undefined),35%,·,-21%,-2%,0%,3%
CCOc1ccc(C2C(=O)N(C3CCCCCC3)CC(=O)N2Cc2ccc(F)cc2)cc1OC (centres undefined),·,·,·,-6%,6%,·
CCn1nnc(NC(=O)Cc2ccc(Cl)cc2)n1,62%,4%,-19%,0%,15%,1%
C=CCOC(=O)C(C#N)c1nc2ccccc2nc1N1CCN(c2ccccc2OCC)CC1 (centres undefined),9.3µM*,9.3µM*,-22%,-4%,-7%,12%
COc1ccc(Cn2c(=O)c3[nH]cnc3n(-c3ccc(C)cc3)c2=O)cc1,2.3µM*,?,-8%,-4%,-11%,-2%
NC(=O)CC[C@H](NC(=O)OCc1ccccc1)C(=O)OCc1ccc(Cl)cc1,-2%,1%,126%,17%,3%,32%
Cc1ccc(-n2nnnc2SCC(=O)Nc2sc(C)c(C)c2C#N)cc1C,3%,-7%,0.32µM*,-2%,?,?
CCOc1ccc(NC(=S)Nc2ccc(C)c([N+](=O)[O-])c2)cc1,2.1µM*,·,-34%,-14%,-16%,11%
CCOC(=O)C1CCN(C(=O)CCc2c(C)nc3cc(-c4ccc(OC)cc4OC)nn3c2C)CC1,?,13µM*,12%,2%,-1%,-3%
Cc1ccc(C(=O)NCc2nnc(SCC(=O)NC(C)c3ccccc3)n2C)cc1 (centres undefined),-1%,8%,-15%,-7%,-14%,-2%
CCN(CC)S(=O)(=O)c1ccc2c(c1)nc(SCC(=O)N1CCOCC1)n2-c1ccccc1OC,12µM*,?,206%,-10%,9%,-2%
O=C(c1n[nH]c2ccccc12)N1CCN(c2ccc(F)cc2)CC1,?,?,-21%,-19%,-10%,-4%
Cc1ccc(Cn2ccnc2SCC(=O)Nc2nnc(C)s2)cc1,·,·,·,-6%,0%,·
CC(=O)C1=C(O)CC(c2ccccc2)CC1=NCCc1c(C)[nH]c2ccccc12 (centres undefined),-27%,7.4µM*,-4%,-10%,0%,1%
OCCN(CC#CCn1c2ccccc2c2ccccc21)CCO,10%,6%,105%,-4%,-19%,-3%
CCOC(=O)N1CCN(C(=O)c2ccc(-n3c(C)ccc3C)cc2)CC1,10µM*,?,118%,-3%,3%,3%
O=C(Nc1ccc(OC(F)(F)F)cc1)c1cccn(Cc2ccccc2Cl)c1=O,·,·,·,8%,1%,·
O=C(NCc1ccccc1)N1CCNCC1,?,-12%,-22%,?,-17%,-3%
COc1cccc(C(C(=O)NC(C)(C)C)N(C(=O)CCC(=O)Nc2cc(C)on2)C(C)C)c1OC (centres undefined),?,12µM*,21%,-4%,-23%,4%
CC(C)c1ccc(NC(=O)c2ccc(=O)n(Cc3ccccc3)c2)cc1,·,·,·,-3%,-4%,·
CCCCC(=O)Nc1nc(C)c(-c2csc(Nc3ccccc3OC)n2)s1,?,?,-34%,2%,-24%,3%
CCCS(=O)(=O)c1c(S(=O)(=O)CCC)c2ccc(C(N)=O)cn2c1C(=O)c1ccc(F)cc1,128%,-6%,50%,-6%,-1%,0%
O=C(NC(=S)N1CCN(C/C=C/c2ccccc2)CC1)c1cccnc1,3.3µM*,9.3µM*,16%,1%,-15%,0%
O=C(CS(=O)c1ccc(C(F)(F)F)cc1[N+](=O)[O-])Oc1ccccc1 (centres undefined),-79%,·,1%,6%,35µM*,-50%
SMILES,Pf growth 96h,Pf growth 48h,AmpC inh no detg,AmpC inh detg,Sm TGR block,SARS PLP yeast
COc1ccc(CNCCC(c2ccc(F)cc2)c2ccc(OC(C)C)cc2)cc1OC (centres undefined),12µM*,13µM*,84%,-2%,18%,-8%
COc1cc(C=C2C(=O)NC(=O)NC2=O)ccc1OCc1ccc([N+](=O)[O-])cc1,-3%,25%,-52%,-10%,25µM*,0%
COc1ccccc1CCNC(=O)C(=O)NCC1OCCN1S(=O)(=O)c1ccc(OC)c(OC)c1 (centres undefined),?,?,102%,-15%,-17%,-4%
CCc1ccc(-c2nn(CC(=O)NCc3ccccc3)c3c2cnc2ccc(C)cc23)cc1,·,·,·,20%,-2%,·
COC(=O)c1ccc(CSc2ccc3nnc(-c4ccccn4)n3n2)o1,10µM*,?,-2%,?,40µM*,12%
C=CCNc1nc(Cl)nc(Nc2ccc([N+](=O)[O-])cc2)n1,2.3µM*,16%,-12%,1%,2%,1%
CC(=O)NC12CC3CC(C1)CC(C(=O)N1CCN(S(=O)(=O)c4cccc(C(F)(F)F)c4)CC1)(C3)C2,?,13µM*,211%,-18%,-12%,0%
COCCNc1oc(/C=C/c2ccccc2OC)nc1S(=O)(=O)c1ccccc1,7.4µM*,9.3µM*,30%,-7%,13µM*,-1%
COc1ccc(-c2cc(C(F)F)n3ncc(C(=O)N4CCN(C(=O)c5ccco5)CC4)c3n2)cc1,?,?,189%,-20%,28µM*,-3%
C[C@H]1[C@@H](OC(=O)CCC(=O)O)OC2OC3(C)CC[C@H]4[C@H](C)CC[C@@H]1[C@@]24OO3 (some centres undefined),0.0013µM*,0.0019µM*,·,·,·,·
O=C(Nc1ccccc1C(=O)NCCCN1CCOCC1)c1ccc(Cl)cc1,?,-10%,38%,-1%,5%,-4%
COc1ccc(C2CC(c3cccc(OC)c3)n3nc(N)nc3N2)cc1 (centres undefined),?,?,-15%,-9%,-1%,0%
CC(C)n1c(C(O)c2ccc3c(c2)OCO3)nc2ccccc21 (centres undefined),-10%,9.3µM*,-1%,2%,7%,1%
O=C1C2Sc3[nH]c(=O)sc3C(c3cc([N+](=O)[O-])ccc3O)C2C(=O)N1c1ccccc1 (centres undefined),25%,22%,-54%,-7%,-8%,4%
OC1CCN(Cc2ccc3ccccc3c2)CC1,?,-2%,-17%,-14%,-15%,4%

# Compound activity from PubChem BioAssay.
